Compound activity from PubChem.
TDP1 cell noCPT: qHTS for Inhibitors of human tyrosyl-DNA phosphodiesterase 1 (TDP1): qHTS in cells in absence of CPT; 420,000 compounds, 15% hits; AID 686978, 2013; DT40 Tdp1-/- hTDP1 cells, no CPT, ATP luminescence, 48 h; Potency, µM (titrated, usually from 46.2 µM), without a hit: at the top dose activity change, negative = growth inhibition, hits mostly inhibitors; further: potency means the concentration at half of the fitted maximal effect; on the % scale 0 is the no-effect control and ±100 the full control effect; nearly all actives have a fitted effect of over 55% in size
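Growth of hTDP1-complemented DT40 Tdp1-knockout cells is measured by ATP luminescence after at least 48 hr compound exposure at 37 °C, with DMSO substituting for the 20 nM CPT used in the parallel screen.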
D3 antag: blocks the human D3 dopamine receptor; P35462; D3R cells, DiscoveRx beta-arrestin luminescence, antagonist mode; hits give low values; max response, negative = inhibition, %; 360,000 compounds, 2.5% hits; AID 652054; in the data active means max response below about -50%; inconclusive means no clear call, values can overlap the other calls; further: on the % scale 0 is the no-effect control and ±100 the full control effect
Target sequence (P35462 whole entry, looked up): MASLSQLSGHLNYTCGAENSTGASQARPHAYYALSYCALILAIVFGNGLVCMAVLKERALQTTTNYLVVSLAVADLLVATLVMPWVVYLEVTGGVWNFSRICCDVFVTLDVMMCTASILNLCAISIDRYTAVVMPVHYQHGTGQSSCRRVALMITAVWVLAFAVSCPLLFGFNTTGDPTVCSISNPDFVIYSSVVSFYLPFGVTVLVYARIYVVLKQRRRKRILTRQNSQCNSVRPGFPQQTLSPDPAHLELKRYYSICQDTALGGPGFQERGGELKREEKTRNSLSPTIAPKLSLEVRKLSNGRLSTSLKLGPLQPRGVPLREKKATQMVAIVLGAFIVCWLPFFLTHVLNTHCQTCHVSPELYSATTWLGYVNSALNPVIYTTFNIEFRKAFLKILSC
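Cells expressing the human receptor were seeded at 1500 cells/well, incubated overnight at 37 degrees C in 5% CO2, then exposed to library compounds with dopamine controls for 90 minutes at 37 degrees C before luminescent detection.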
D3 ag: D3 dopamine receptor (human) agonism. P35462. D3R DiscoveRx beta-arrestin cells, luminescence, 90 min. max activation, %. 410,000 compounds, 0.58% hits; in the data active means max activation above about 30%; further: 0% is about no effect
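Agonist-mode cell screen: cells plated at 1500/well and incubated overnight at 37 °C, then exposed to library compounds for 90 min at 37 °C. Detection reagent was added for 30–60 min at room temperature, and luminescence was read.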
ClpP mod: qHTS Assay for Activators of ClpP | ATP-dependent Clp protease proteolytic subunit (Bacillus subtilis (strain 168)), P80244 | purified B. subtilis ClpP, FRET peptide cleavage, 20 min | Potency, µM (highest dose often 57.5 µM), for the others: top-dose activity change, negative = active | 340,000 compounds, 1.9% hits; active means well fitted falling curve with a large enough effect; inconclusive means small, poorly fitted or top-dose-only effect; inactive means no such curve, though single readings can be large or run the other way; further: potency means the concentration at half of the fitted maximal effect; the source files actives as falling curves though it sought activators and does not explain the sign; nearly all actives have a fitted effect of over 65% in size
Target sequence (P80244 whole entry, looked up): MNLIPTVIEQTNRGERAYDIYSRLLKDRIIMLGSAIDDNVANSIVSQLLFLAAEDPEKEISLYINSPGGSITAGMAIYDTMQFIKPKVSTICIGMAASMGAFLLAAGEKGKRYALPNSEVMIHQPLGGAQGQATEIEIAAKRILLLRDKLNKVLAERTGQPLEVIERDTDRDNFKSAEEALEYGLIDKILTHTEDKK
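Buffer: 100 mM Tris/HCl pH8, 100 mM KCl, 0.05% low protease BSA, 2.5% glycerol, 0.01% Tween-20. ClpP 10 microg/mL final; 20 min RT; delta FRET normalized to ADEP and DMSO controls.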
TDP1 cell CPT: growth inhibition of DT40 Tdp1-/-;hTDP1 cells with camptothecin (screen for TDP1 inhibitors); AID 686979; chicken DT40 Tdp1-/-;hTDP1 cells + 20 nM CPT, ATP luminescence, 48 h; 420,000 compounds, 12% hits; Potency, µM (series often up to 46.2 µM), without a hit: at the highest dose activity change, negative = growth inhibition, hits mostly inhibitors; further: potency means the concentration at half of the fitted maximal effect; on the % scale 0 is the no-effect control and ±100 the full control effect; nearly all actives have a fitted effect of over 55% in size
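Cell growth measured by CellTiter-Glo luminescence after a minimum 48 h, 37 C compound exposure with 20 nM CPT in Tdp1-knockout DT40 cells stably expressing hTDP1, seeded 400/well; qHTS titration format.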
IL1B secr inh: blocks inflammasome-driven IL-1 beta release | THP-1 LPS/ATP IL-1B secretion, AlphaLISA, 16 h; hits give low values | activity change, % at 57.5 µM | 360,000 compounds, 4.7% hits | AID 743279; in the data active means activity change below about -50%; inconclusive means mostly about -30% to -49%; further: on the % scale 0 is the no-effect control and ±100 the full control effect
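THP-1 cells pretreated 1 hr with compounds (up to 57.5 uM final), then stimulated with LPS (250 ng/mL final) plus ATP (1.25 mM final); secreted IL-1B measured by AlphaLISA after 16 hr, decreased signal indicating inhibition.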
Active calls of the source: *; ? = inconclusive; nt = no result given; [ ] = remark or other dose. This is a sample that favours compounds with a hit; in the whole collection about 21% have one here. Unless noted, the call rests on the fitted dose curve; in most records, active means well fitted inhibition curve with a large enough effect; inconclusive means small, poorly fitted or top-dose-only effect; inactive means flat fitted curve, though single readings scatter.

SMILES | TDP1 cell noCPT | D3 antag | D3 ag | ClpP mod | TDP1 cell CPT | IL1B secr inh
COc1cccc(-c2cnc3c(NC=O)cc(-c4cccc(C(=O)N(C)C)c4)cn23)c1 | ? | 3 | 72* | -21% | ? | 148
COc1ccc(CNc2nc3c(c(=O)n(C)c(=O)n3C)n2Cc2ccccc2Cl)cc1 | ? | nt | 7 | -1% | ? | nt
CCc1nnc(NC(=S)Nc2ccccc2)s1 | -69% | -12 | -1 | 1% | 5.8µM* | 8
O=C(Nc1ccccn1)c1ccccc1 | -4% | 14 | 8 | nt | 4% | -3
NS(=O)(=O)c1cccc(NC(=O)c2ccccc2NS(=O)(=O)c2ccc(F)cc2)c1 | -2% | 0 | 1 | nt | 11% | 24
CN1CCCC(CNC(=O)c2cnn(-c3ncc4c(n3)-c3ccccc3CC4)c2C2CC2)C1 (configuration not stated) | -10% | nt | nt | nt | -12%[9.04 µM] | nt
CCOC(=O)C1CCCN(C(c2ccccn2)c2c(C)[nH]c3ccccc23)C1 (configuration not stated) | 0% | -19 | -8 | nt | 9% | 0
Clc1ccc(-c2c[n+](Cc3cccc(Cl)c3)c3n2CCC3)cc1 | 8.2µM* | -13 | -7 | 1% | 10µM* | -74*
CCCCNC(=O)c1nc(-c2ccncc2)oc1-c1ccc(OC(F)(F)F)cc1 | 10% | 7 | -16 | -1% | 28% | 45
Cc1cccc(N(C)S(=O)(=O)c2nnc(NC(=O)C(C)(C)C)s2)c1 | ? | nt | 4 | -1% | ? | nt
CCN(CC)CCSc1nnc2c3cc(F)ccc3n(Cc3ccccc3)c2n1 | ? | ? | -20 | nt | ? | -64*
Cc1csc(NC(=O)c2ccccc2)n1 | -22% | -2 | 2 | -1% | -1% | -7
COc1ccc(C2/C=C\CN(C(=O)C3CCCCC3)CC(=O)N2Cc2ccc(F)cc2)cc1 (configuration not stated) | ? | 2 | -5 | -2% | ? | -13
CS(=O)(=O)N(CC(=O)NCC1CCCO1)c1cc(Cl)cc(Cl)c1 (configuration not stated) | -7% | -97* | 2 | -1% | 4% | 0
COC(=O)c1sc2nc(C)nc(SCC(=O)Nc3sccc3C(N)=O)c2c1C | 16µM* | 69 | 28 | -19% | 18µM* | 5
CC(C)(C)OC(=O)N1CCC(C(=O)Nc2cccc(C(=O)NCCCCc3ccccc3)c2)CC1 | ? | -5 | 8 | -1% | ? | 25
CC(C)CN(C(=O)c1ccco1)C1CCS(=O)(=O)C1 (configuration not stated) | 3% | 9 | -2 | 0% | -3% | 10
O=C(O)/C=C/c1ccc(-c2cccc(C(F)(F)F)c2)o1 | 20% | -21 | -7 | 4% | -7% | -5
COc1cccc(NC(=O)CN(C)C(=O)C2CC(=O)N(CCc3ccc(OC)c(OC)c3)C2)c1 (configuration not stated) | -3% | -8 | 1 | 3% | 1% | -5
COC(=O)C1CCN(S(=O)(=O)Cc2ccccc2Cl)CC1 | 5% | -1 | 0 | -1% | -2% | 2
CCc1nnc(NC(=O)CCC(=O)N2CCN(Cc3ccc(Cl)cc3)CC2)s1 | 23µM* | -11 | -14 | -2% | 18µM* | 5
C=CCOc1cccc(CNCCCN2CCOCC2)c1 | -20% | -11 | 7 | 14µM* | 34% | -2
Cc1ccc(S(=O)(=O)N2C[C@H]3C(=O)C[C@@H](c4cccc(Cl)c4)N(S(=O)(=O)c4ccc(C)cc4)[C@H]3C[C@H]2c2ccccc2)cc1 | -8% | 5 | 2 | 2% | -2% | 26
Cc1ccc(C)c(NC(=O)CN2C(=O)CCc3ccccc32)c1 | 0% | nt | 3 | -1% | -6% | nt
C[C@@H]1CCCCO[C@H](CN(C)C(=O)Nc2ccc3c(c2)OCO3)[C@H](C)CN([C@@H](C)CO)C(=O)c2cc(NS(=O)(=O)c3ccc(Cl)cc3)ccc2O1 | 16µM* | ? | 4 | -2% | 16µM* | -11
SMILES | TDP1 cell noCPT | D3 antag | D3 ag | ClpP mod | TDP1 cell CPT | IL1B secr inh
CCCC(=O)Nc1cc(C(=O)NCc2ccccc2)ccc1S(=O)(=O)c1ccc(Cl)cc1 | 21µM* | nt | -7 | -22% | 21µM* | nt
COCCn1c(=O)[nH]c(=O)c2c1nc(-c1cc(Br)c3c(c1)OCO3)n2Cc1ccccc1 | -3% | 0 | 4 | nt | 2% | 31
O=C(NCCCN1CCN(c2cccc(Cl)c2)CC1)C1(S(=O)(=O)c2ccc(Cl)cc2)CC1 | ? | -57* | 11 | 0% | ? | -29
Cc1ccc(C(=O)COC(=O)[C@@H](NC(=O)c2ccco2)C(C)C)s1 | -25% | 12 | 2 | -5% | 5% | 4
Cc1cccc(-c2cc(NC=O)c3ncc(-c4cccc(C(=O)N(C)C)c4)n3c2)c1 | 16µM* | 9 | 4 | ? | ? | 16
CC1(C)Cc2c(sc(NC(=O)Cc3ccccc3)c2C#N)C(C)(C)N1 | ? | -4 | -8 | 1% | ? | -4
CCCOc1ccc(-c2cn3ccccc3n2)cc1[N+](=O)[O-] | 15µM* | 9 | 0 | -2% | ? | -24
CCN1/C(=C/c2cc[n+](C)cc2)C=Cc2cc(C)ccc21 | 0.18µM* | 2 | -8 | -11% | 0.23µM* | -63*
COc1ccc2[nH]cc(C(=O)CN3CC(C)CC(C)C3)c2c1 (configuration not stated) | -22% | 7 | -2 | 1% | 16% | -3
Cc1cc(C)cc(NC(=O)c2cn3c4c(ccc(Cl)c4c2=O)OC(C)C3)c1 (configuration not stated) | -4% | nt | 6 | -2% | -1% | nt
COc1ccc(Cl)cc1NC(=O)CN(C)C(=O)C12CC3CC(CC(Cl)(C3)C1)C2 | 23µM* | 4 | -8 | -3% | ? | -25
O=C(OCC(=O)N1CCN(C(=O)c2ccco2)CC1)c1ccccc1OCc1ccc(Cl)cc1 | 23µM* | 0 | 0 | -6% | 16µM* | 0
CCOc1ccc(NC(=O)c2ccccc2O)cc1 | ? | 20 | -5 | -3% | -16% | -18
